Among the data in PubChem BioAssay (EPA / NIEHS) are outcome and AC50 values, retold here.

Values joined by “and” are separate entries in the source; they are usually repeats but may differ in a detail not shown here. Equal entries are not always repeated. The source holds several records for some structures; these can differ, active in one and inactive in another. Active and inactive are the calls of the source. Rule for the calls: active = hit-call score of the fitted dose curve at least 0.9, where 1 is the maximum; inactive = score below 0.9.

The nature of the first test: ATG_TAL_CIS: Attagene CIS-FACTORIAL HepG2 Assay for human TAL Basal Promoter (AID 2282966).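 Note: background control endpoint measuring basal TAL promoter reporter mRNA not a specific factor.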 The following applies: HepG2 Attagene cis-factorial TAL promoter reporter; actives raise or lower the signal. The method in brief:
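Readout: reporter mRNA, fluorescence by CE. System: HepG2, transient multi-reporter transfection, endogenous TF activity. Exposure: 24 h. Analysis: bidirectional, DMSO-normalized; background control.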
Take `CCCCCCCCCCCCOC(=O)c1cc(O)c(O)c(O)c1`: the outcome was inactive.

With `CCOC(C)=O`, the result was inactive.

For `Cc1ccccc1OCC(=O)O`, the result was inactive.

For the compound `NCc1cccc(CN)c1`, the result was inactive.

As to `CC(C)(C)c1ccc(CCC=O)cc1`, the result was inactive.

Consider `CC(=O)CC(C)C`, for which the outcome was inactive.

As to `NNc1nc(-c2ccc([N+](=O)[O-])cc2)cs1`, the result was inactive.

As for `OCC(F)(F)C(F)(F)C(F)(F)C(F)(F)C(F)(F)C(F)(F)C(F)(F)C(F)(F)C(F)(F)C(F)(F)C(F)(F)F`, the compound was called inactive.

For the compound `COC(=O)C(F)(F)C(F)(F)C(F)(F)F`, the outcome was inactive.

In the case of `CCOC=O`, the compound was classed as inactive.

As to `CCCCCCCCCCCC[N+](C)(C)CCCCCCCCCCCC`, the call was inactive.

In the case of `CCCCCCCCCC=CCC1CC(=O)OC1=O` (centres undefined), the compound was called inactive.

On to `FC(F)(F)C(F)(F)C(F)(F)Br`, for which the compound was classed as inactive.

For `Oc1cccc2c(O)cccc12`, the result was inactive.

Another test in a line: ATG_TGFb_CIS: Attagene CIS-FACTORIAL HepG2 Assay for human Transforming Growth Factor (TGF) (AID 2282967). The conditions noted are these: HepG2 Attagene CIS TGFb reporter, mRNA transcription; actives raise or lower the signal. In short, it runs like this: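 Transcript-level reporter readout: HepG2 transfectants, 24 h exposure, RNA to cDNA, reporter-specific PCR, fluorescent primer extension, capillary sizing against ROX standards. Gain- or loss-of-signal relative to DMSO.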
On to `CC1=CC(=O)c2ccccc2C1=O`, for which the result was inactive.

With `CC(C)(C)C1CCCCC1O` (centres undefined), the compound was classed as inactive.

Turning to `CC(C)CCOCCC(C)C`, the compound was classed as inactive.

Turning to `CCCCCCCCCCCCCC[n+]1ccccc1`, the result was inactive.

As for `CCCCCCCC(OC)OC`, the compound was classed as inactive.

For `O=CC(F)(F)C(F)(F)C(F)(F)C(F)F`, the compound was classed as inactive.

Take `CCCCCCCCCCCCCCC`: the compound was classed as inactive.

Regarding `O=C1OC(=O)C(F)(F)C1(F)F`, the compound was classed as inactive.

With `COCN(COC)c1nc(N(COC)COC)nc(N(COC)COC)n1`, the outcome was inactive.

As for `CC(=O)Nc1ccc(S(N)(=O)=O)cc1`, the outcome was inactive.

In the case of `CCCCCCCCCCCC(=O)NCCCN(C)C`, the outcome was inactive.

With `C=CC(C)(CCC=C(C)C)OC(C)=O` (centres undefined), the result was inactive.

Consider `O=C(OC(=O)C(F)(F)C(F)(F)F)C(F)(F)C(F)(F)F`, for which the outcome was inactive.

Take `C[N+](C)(CCCNS(=O)(=O)CCC(F)(F)C(F)(F)C(F)(F)C(F)(F)C(F)(F)C(F)(F)F)CC(=O)[O-]`: the outcome was inactive.

`CCOC(=O)CN[C@@H](C(=O)N1CC[C@H]1C(=O)NCc1ccc(/C(N)=N/O)cc1)C1CCCCC1`: the compound was called inactive.

As for `CC(O)COc1ccccc1` (centres undefined), the result was inactive.

With `CCC(C)c1ccccc1O` (centres undefined), the compound was classed as inactive.

Regarding `C/C=C/C(=O)C1=C(C)CCCC1(C)C`, the compound was called inactive.

Regarding `O=C(NCc1ncc(C(F)(F)F)cc1Cl)c1c(Cl)cccc1Cl`, the result was inactive.

As for `CCCCCC(C)OC(=O)COc1ccc(Cl)c2cccnc12` (centres undefined), the compound was called inactive.

The AC50 is the concentration giving half of the maximal activity seen. Consider `O=S(=O)(O)C(F)(F)C(F)(F)C(F)(F)C(F)(F)C(F)(F)C(F)(F)C(F)(F)C(F)(F)C(F)(F)C(F)(F)F`, for which the AC50 is 132 µM (active) and 31.7 µM (active).

On to `c1cc2cccc3c4cccc5cccc(c(c1)c23)c54`, for which the outcome was inactive.

For the compound `CCCCC(CC)C(=O)OCCOCCOCCOCCOC(=O)C(CC)CCCC` (centres undefined), the outcome was inactive.

For `CCCCCCCCCCCCOC(=O)c1cc(O)c(O)c(O)c1`, the outcome was inactive.

Regarding `CCOC(C)=O`, the compound was classed as inactive.

Consider `Cc1ccccc1OCC(=O)O`, for which the result was inactive.

Regarding `NCc1cccc(CN)c1`, the result was inactive.

Consider `CC(C)(C)c1ccc(CCC=O)cc1`, for which the outcome was inactive.

For the compound `CC(=O)CC(C)C`, the outcome was inactive.

For `NNc1nc(-c2ccc([N+](=O)[O-])cc2)cs1`, the compound was classed as inactive.

Regarding `OCC(F)(F)C(F)(F)C(F)(F)C(F)(F)C(F)(F)C(F)(F)C(F)(F)C(F)(F)C(F)(F)C(F)(F)C(F)(F)F`, the result was inactive.

Turning to `COC(=O)C(F)(F)C(F)(F)C(F)(F)F`, the result was inactive.

As to `CCOC=O`, the compound was called inactive.

Regarding `CCCCCCCCCCCC[N+](C)(C)CCCCCCCCCCCC`, the compound was classed as inactive.

For `CCCCCCCCCC=CCC1CC(=O)OC1=O` (centres undefined), the result was inactive.

As to `FC(F)(F)C(F)(F)C(F)(F)Br`, the result was inactive.

For `Oc1cccc2c(O)cccc12`, the compound was classed as inactive.

The next test can be described thus: ATG_VDRE_CIS: Attagene CIS-FACTORIAL HepG2 Assay for human Vitamin D Receptor Element (VDRE) (AID 2282968). The conditions noted are these: HepG2 VDRE cis-reporter transcription, actives raise or lower the signal. In short, it runs like this:
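Cell-based multiplexed reporter format in human liver HepG2 cells, 24 h post-dose. Fluorescence from capillary electrophoresis of reporter cDNA gives the signal, with DMSO as negative control and baseline.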
Turning to `CC1=CC(=O)c2ccccc2C1=O`, the compound was called inactive.

Turning to `CC(C)(C)C1CCCCC1O` (centres undefined), the compound was classed as inactive.

With `CC(C)CCOCCC(C)C`, the compound was called inactive.

Regarding `CCCCCCCCCCCCCC[n+]1ccccc1`, the outcome was inactive.

Turning to `CCCCCCCC(OC)OC`, the compound was classed as inactive.

Consider `O=CC(F)(F)C(F)(F)C(F)(F)C(F)F`, for which the call was inactive.

`CCCCCCCCCCCCCCC`: the call was inactive.

Consider `O=C1OC(=O)C(F)(F)C1(F)F`, for which the result was inactive.

On to `COCN(COC)c1nc(N(COC)COC)nc(N(COC)COC)n1`, for which the outcome was inactive.

On to `CC(=O)Nc1ccc(S(N)(=O)=O)cc1`, for which the call was inactive.

For `CCCCCCCCCCCC(=O)NCCCN(C)C`, the half-maximal activity concentration (AC50) was 18 µM (active).

`C=CC(C)(CCC=C(C)C)OC(C)=O` (centres undefined): the outcome was inactive.

`O=C(OC(=O)C(F)(F)C(F)(F)F)C(F)(F)C(F)(F)F`: the result was inactive.

In the case of `C[N+](C)(CCCNS(=O)(=O)CCC(F)(F)C(F)(F)C(F)(F)C(F)(F)C(F)(F)C(F)(F)F)CC(=O)[O-]`, the call was inactive.

In the case of `CCOC(=O)CN[C@@H](C(=O)N1CC[C@H]1C(=O)NCc1ccc(/C(N)=N/O)cc1)C1CCCCC1`, the result was inactive.

For `CC(O)COc1ccccc1` (centres undefined), the result was inactive.

Take `CCC(C)c1ccccc1O` (centres undefined): the AC50 is 74.6 µM (active) and the compound was classed as inactive.

As to `C/C=C/C(=O)C1=C(C)CCCC1(C)C`, the AC50 was 7.43 µM (active).

With `O=C(NCc1ncc(C(F)(F)F)cc1Cl)c1c(Cl)cccc1Cl`, the result was inactive.

As for `CCCCCC(C)OC(=O)COc1ccc(Cl)c2cccnc12` (centres undefined), the call was inactive.

For the compound `O=S(=O)(O)C(F)(F)C(F)(F)C(F)(F)C(F)(F)C(F)(F)C(F)(F)C(F)(F)C(F)(F)C(F)(F)C(F)(F)F`, the result was inactive.

Consider `c1cc2cccc3c4cccc5cccc(c(c1)c23)c54`, for which the compound was classed as inactive.

In the case of `CCCCC(CC)C(=O)OCCOCCOCCOCCOC(=O)C(CC)CCCC` (centres undefined), the concentration at half-maximal activity (AC50) was 27.8 µM (active).

`CCCCCCCCCCCCOC(=O)c1cc(O)c(O)c(O)c1`: the compound was classed as inactive.

As to `CCOC(C)=O`, the compound was called inactive.

Regarding `Cc1ccccc1OCC(=O)O`, the compound was classed as inactive.

As for `NCc1cccc(CN)c1`, the compound was called inactive.

As for `CC(C)(C)c1ccc(CCC=O)cc1`, the outcome was inactive.

With `CC(=O)CC(C)C`, the compound was called inactive.

Take `NNc1nc(-c2ccc([N+](=O)[O-])cc2)cs1`: the call was inactive.

Take `OCC(F)(F)C(F)(F)C(F)(F)C(F)(F)C(F)(F)C(F)(F)C(F)(F)C(F)(F)C(F)(F)C(F)(F)C(F)(F)F`: the outcome was inactive.

Turning to `COC(=O)C(F)(F)C(F)(F)C(F)(F)F`, the compound was called inactive.

`CCOC=O`: the result was inactive.

On to `CCCCCCCCCCCC[N+](C)(C)CCCCCCCCCCCC`, for which the AC50 was 8.42 µM (active).

Regarding `CCCCCCCCCC=CCC1CC(=O)OC1=O` (centres undefined), the call was inactive.

With `FC(F)(F)C(F)(F)C(F)(F)Br`, the compound was classed as inactive.

For the compound `Oc1cccc2c(O)cccc12`, the call was inactive.
